Data from PubChem BioAssay AID1745850 (National Center for Advancing Translational Sciences (NCATS), 2022).
Among all 2,100 compounds or so, about 260 (12%) were called active. Inconclusive results (about 58%) are left out. Some of the results follow. Unmarked numbers belong to inactive results. Calls follow the shape of the dose curve; as a rule, active = well fitted cell-killing curve with a large enough effect; inconclusive = small, poorly fitted or top-dose-only effect, or effect the other way; inactive = flat fitted curve, though single readings scatter.

Assay: Viability Counterscreen for Confirmatory qHTS for Inhibitors of ATXN expression; also: nearly all actives have a fitted effect of over 50% in size
Details: HEK-293 ATXN2-luc cells viability, CellTiter-Fluor, 24 h; activity change, negative = cytotoxicity: at the top concentration
Text: PI: Daniel Scoles Ph.D. University of Utah School of Medicine, Salt Lake City, Utah MLPCN Grant: NS073009 Spinocerebellar ataxia type 2 (SCA2) is a multisystem neurodegenerative disease caused by a dominantly acting mutation leading to expansion of a polyQ domain in the ataxin-2 protein (ATXN2). SCA2 patients develop progressive ataxia and later lose function in other neuronal systems. Prominent parkinsonian signs develop in some patients. Like many neurodegenerative disorders, no symptomatic or disease-modifying treatments are known. The primary objective of the proposed research is to identify compounds inhibiting ATXN2 expression and to test them for efficacy in SCA2 mouse models. We have developed a cell-based assay paired with an in vivo mouse model using identical luciferase expression constructs. This approach takes advantage of an ATXN2-luciferase transgene, with the luciferase gene flanked by the upstream and downstream portions of the ATXN2 gene. Here we describe a 5-7 dose quantitative high thoroughput screen (qHTS) for compounds lowering ATXN2 expression. We screened the NIH Molecular Libraries Small Molecule Repository (MLSMR) and NCGC's mechanistically annotated (MIPE) and drug repurposing (NPC) collections of compounds for lowering expression of an ATXN2-luciferase reporter in HEK-293 cells. The assay is a multiplexed cell viability assay to ensure target reduction in the absence of cytotoxicity. Secondary qHTS assays included a CMV-luciferase reporter expressed in HEK-293 cells as well as a biochemical assay using recombinant luciferase to detect inhibitors of the reporter enzyme. Compounds that inhibit ATXN2 expression but is not cytotoxic were selected for confirmatory and secondary screens.
PROTOCOL TABLE (as described by Inglese J, Shamu CE and Guy RK. 2007) SEQUENCE No. (e.g., 1, 2, 3, etc.); […] (e.g., Cells, Incubation, Reagent, etc.); VALUE; DESCRIPTION. 1; Cells; 4 uL; white, solid bottom, 1536-well Greiner assay plate. 2; Incubation; 2 hr; 37 degree C in 5% humidified CO2. 3; Compounds; 23 nL; Kalypsis pintool (Wako USA) equipped with a 1536-well pin head. 4; Incubation; 24 hr; 37 degree C in 5% humidified CO2. 5; Reagent; 1 uL; Gly-Phe-7-Amino-4-trifluoromethylcoumarin. 6; Incubation; 30 min; 37 degree C in 5% humidified CO2. 7; Detection; Fluorescence; ViewLux plate reader (PerkinElmer). 8; Reagent; 3 uL; SteadyGlo luciferase solution (Promega). 9; Incubation; 5 min; room temperature. 10; Detection; Luminescence; ViewLux plate reader (PerkinElmer). NOTES (numbers refer to Sequence numbers above) 1. S2 cells expressing ATXN2-luciferase reporter were suspended in phenol-red free DMEM and dispensed in assay plates using a Multidrop Combi dispenser (Thermo Fisher Scientific). Wells containing medium only were plated on each plate, and values were used to normalize (100% inhibition) in the luciferase and CellTiter-Fluor assays. 2. Assay plates were incubated. Evaporation was prevented by covering assay plates with metal lids containing holes to allow gas diffusion. 3. Compounds were added in a dose response manner with the final concentrations of 57, 11.4, 2.28, 0.46, 0.091, 0.018, 0.0037 uM. Vehicle-only plates, with DMSO being pin-transferred to columns 5-48, were inserted uniformly at the beginning and the end of each library to monitor and record any shifts in assay performance. 5. 125 uM Gly-Phe-7-Amino-4-trifluoromethylcoumarin (MP Biomedicals) working concentration was used at a final concentration of 25 uM. 7. To assess cell viability; the assay plates were read using the ViewLux high-throughput CCD imager (PerkinElmer), wherein single end-point fluorescence measurement was acquired (excitation 405/10; emission 540/25 nm). 8. Detection reagent SteadyGlo Luciferase (Promega) was added to the assay plate. 10. Luminescence is then measured on the ViewLux imager equipped with a clear emission filter using a 2 sec exposure. […]
Potency is read from the fitted curve at half-maximal effect.

Row | Structure (SMILES) | activity change, negative = cytotoxicity | Potency
1 | Cc1cc(/C=N/n2cnnc2)c(C)n1-c1ccc(OCc2ccc(Cl)cc2Cl)cc1 | – | 28.2 µM (active)
2 | NS(=O)(=O)c1ccc(NC(=O)COC(=O)c2c3c(nc4ccccc24)/C(=C\c2ccc4c(c2)OCO4)CCC3)cc1 | -16.4% [at 57.5 µM] | –
3 | COC(=O)C(Cc1ccc(O)cc1)NC(=O)C(C)Oc1ccccc1 (configuration not stated) | -13.2% [at 57.5 µM] | –
4 | CC(C)C(=O)NC(c1ccccc1)c1cc([N+](=O)[O-])c2cccnc2c1O (configuration not stated) | – | 22.4 µM (active)
5 | CC(C)n1c(NCc2cc(Cl)ccc2O)nc2ccccc21 | -0.178% | –
6 | CCNc1ccc(Br)cc(C(=O)/C=C/c2ccccc2Cl)c1=O | -23.3% | –
7 | CCN(CC)CCNc1ccc(CO)c2sc3ccccc3c(=O)c12 | – | 20 µM (active)
8 | Cn1c(=O)c2cc(NC(=O)Nc3cccnc3)ccc2n1Cc1ccc(Cl)cc1 | -14.8% [at 57.5 µM] | –
9 | NC1=NC[C@H](Cc2ccccc2)N1CCCCC1CCCCC1 | -14.5% | –
10 | N#Cc1ccc(-c2nc3cc(Cl)ccc3c(=O)n2O)cc1 | -15.2% | –
11 | O=C(O)COc1ccc2oc3ccccc3c2c1 | 7.02% | –
12 | COC(=O)c1ccc(/C=C2/SC(=S)N(CCCC(=O)Nc3ccccn3)C2=O)cc1 | – | 28.2 µM (active)
13 | CC1=NN(c2nc3ccccc3[nH]2)C(=O)C1Cc1ccccc1 (configuration not stated) | – | 8.91 µM (active)
14 | CC(C)=CCc1c(O)cc2oc3c(CC=C(C)C)c(O)c(O)c(CC=C(C)C)c3c(=O)c2c1O | -29.3% | –
15 | Cn1nnnc1Sc1ncnc2scc(Br)c12 | – | 20 µM (active)
16 | O=C(CNC(=O)c1cccc(Br)c1)N/N=C/c1cc(Br)cc(Br)c1O | -26.1% [at 57.5 µM] | –
17 | COc1ccc(C2CC(c3ccccc3Cl)=NN2c2ccc(S(N)(=O)=O)cc2)cc1 (configuration not stated) | 1.38% [at 57.5 µM] | –
18 | COc1ccc(OC)c(C(=O)/C=C/c2ccccc2C(F)(F)F)c1 | -23.1% | –
19 | COc1cc(C)c(C(=O)CC(=O)c2c(C)cc(OC)cc2C)c(C)c1 | -4.26% | –
20 | CC(Sc1ccc(Cl)cc1)C(=O)NNC(=O)c1ccccc1O (configuration not stated) | -10% | –
21 | CCC1=C(OC(=O)N(CC)CC)N2C(=O)OC(=NCCc3c[nH]c4ccccc34)[C@]2(Cc2ccccc2)[C@H]2C1=CC[C@H]1C(=O)N(c3ccccc3)C(=O)[C@H]12 | -25.8% [at 57.5 µM] | –
22 | O=C(Nc1ccc(NC(=O)c2ccc(Cl)cc2Cl)cc1)c1cccs1 | -22.4% [at 57.5 µM] | –
23 | COC(=O)C1=C(C)N(c2ccc(Cl)c(Cl)c2)C(=O)C1 | -20% | –
24 | Cc1ccc(C(=O)CN2C(=O)c3ccccc3S2(=O)=O)cc1 | 5.17% | –
25 | O=c1c2ccccc2sc2c(CO)ccc(NCCN3CCCCC3)c12 | – | 22.4 µM (active)
26 | Cc1ccc2nc(-c3ccccn3)c(NC3CCCC3)n2c1 | -22.4% | –
27 | CCOC(=O)C1CCN(C(=O)c2c(C)oc3c2C(=O)c2ccccc2C3=O)CC1 | – | 25.1 µM (active)
